PubChem BioAssay (EPA / NIEHS)
Inconclusive results are not listed. Activity calls are given as the source filed them. How the source made its calls: active means hit-call score of the fitted dose curve at least 0.9, where 1 is the maximum; inconclusive means response in the unintended direction; inactive means score below 0.9.

Assays:
[1] = LTEA_HepaRG_LDH_cytotoxicity: Cytotoxicity Assessment in the Life Technologies and Expression Analysis (LTEA) Assay (AID 2283563)
How it was run: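 Differentiated human HepaRG cells, plated 48 h beforehand, were switched to serum-free induction medium and exposed for 48 h to eight half-log concentrations (top 100 uM) in 0.5% DMSO. LDH was measured in spent medium; activity was fitted relative to DMSO vehicle.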

[2] = TOX21_p53_BLA_p2_viability: Viability Assessment in the Tox21 HCT-116 p53 Agonism Beta-lactamase Assay, Phase 2 (AID 2283591);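 further: compound exposure lasted 16 h at 37 °C; actives lower the ATP signal meaning cytotoxicity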
How it was run: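 Cytotoxicity readout: CellTiter-Glo ATP luminescence, 30 min at room temperature, after the beta-lactamase read. Cells were HCT116 exposed 16 h at 37C to compounds pin-transferred at 217-fold dilution from DMSO stocks.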

[3] = molecular target: Cellular tumor antigen p53 (Homo sapiens) (UniProt P04637); assay: TOX21_p53_BLA_p2_ratio: Tox21 HCT-116 p53 Agonism Beta-lactamase Assay, Ratio, Phase 2 (AID 2283592)
How it was run: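 Ratio endpoint: beta-lactamase cleavage of CCF4-AM, blue (460 nm) over green (530 nm). HCT116 reporter line; 16 h treatment, 37C; substrate 2 h RT.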

[4] = TOX21_p53_BLA_p3_viability: Viability Assessment in the Tox21 HCT-116 p53 Agonism Beta-lactamase Assay, Phase 3 (AID 2283593);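 further: cells exposed to compound for 16 h before reading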
How it was run: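 Cellular ATP was quantified by CellTiter-Glo luminescence, read after 30 min at room temperature. Beforehand, HCT116 cells (4000/well) received compound 5 h post-seeding, 217-fold diluted from DMSO, then incubated 16 h at 37C.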

[5] = molecular target: Cellular tumor antigen p53 (Homo sapiens) (UniProt P04637); assay: TOX21_p53_BLA_p3_ratio: Tox21 HCT-116 p53 Agonism Beta-lactamase Assay, Ratio, Phase 3 (AID 2283596)
How it was run: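 Cells were seeded at 4000/well, rested 5 h at 37C, then dosed with DMSO compound solutions (217-fold dilution) for 16 h. CCF4-AM substrate was loaded for 2 h at room temperature, and the 460/530 nm emission ratio was fitted for gain of signal versus DMSO.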

[6] = TOX21_p53_BLA_p4_viability: Viability Assessment in the Tox21 HCT-116 p53 Agonism Beta-lactamase Assay, Phase 4 (AID 2283597);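 further: hits lower the luminescence signal meaning cytotoxicity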
How it was run: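 Cytotoxicity was inferred from loss of CellTiter-Glo luminescence. HCT116 cells had been dosed with compounds after 5 h plating, incubated 16 h at 37C and 5% CO2, and exposed to the CCF4-AM substrate for 2 h.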

[7] = molecular target: Cellular tumor antigen p53 (Homo sapiens) (UniProt P04637); assay: TOX21_p53_BLA_p5_ratio: Tox21 HCT-116 p53 Agonism Beta-lactamase Assay, Ratio, Phase 5 (AID 2283599)
How it was run: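 Beta-lactamase reporter ratio (blue 460 nm over green 530 nm, 405 nm excitation) after 2 h CCF4-AM loading, in HCT-116 cells exposed 16 h at 37 C to compounds pinned at 217-fold dilution. Increases relative to DMSO baseline scored.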

[8] = TOX21_p53_BLA_p5_viability: Viability Assessment in the Tox21 HCT-116 p53 Agonism Beta-lactamase Assay, Phase 5 (AID 2283600)
How it was run: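 Luciferase-coupled ATP quantitation of cells treated for 16 h (37C, 5% CO2) with test chemicals delivered in DMSO via a 217-fold dilution; 4000 cells/well; reagent incubated 30 min at room temperature before luminescence reading.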

[9] = molecular target: Cellular tumor antigen p53 (Homo sapiens) (UniProt P04637); assay: TOX21_p53_BLA_p4_ratio: Tox21 HCT-116 p53 Agonism Beta-lactamase Assay, Ratio, Phase 4 (AID 2283601)
How it was run: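 Signal is the blue/green (460nm/530nm) ratio of cleaved versus uncleaved CCF4-AM substrate, read after 2 h substrate loading. Cells were HCT116 carrying the p53-responsive beta-lactamase reporter, dosed 16 h at 37C, 5% CO2; CellTiter-Glo measured in parallel.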

[10] = Tanguay_ZF_120hpf_MORT_legacy: (Legacy) Oregon State University Tanguay Lab 120 Hour Post-fertilization zebrafish Assay for Mortality (AID 2283633)
How it was run: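 Dechorionated Tropical 5D wild-type zebrafish embryos, one per well from 6 hpf, were statically exposed at 28C in the dark until 120 hpf (0.64% DMSO final). Mortality was scored as present/absent by brightfield microscopy, fitted positively versus DMSO.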

[11] = Tanguay_ZF_120hpf_YSE_legacy: (Legacy) Oregon State University Tanguay Lab 120 Hour Post-fertilization zebrafish Assay for Yolk Sac Edema (AID 2283634);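 on AC50: actives raise the incidence of yolk sac edema above the DMSO baseline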
How it was run: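 Tropical 5D wild-type embryos, dechorionated with pronase at 4 hpf, were exposed singly from 6 hpf to 120 hpf under static, sealed, dark conditions at 28C with 0.64% DMSO final. Yolk sac edema was scored present/absent by brightfield microscopy.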

[12] = Tanguay_ZF_120hpf_AXIS_legacy: (Legacy) Oregon State University Tanguay Lab 120 Hour Post-fertilization zebrafish Assay for Body Axis Malformation (AID 2283635);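 on AC50: potency for an increased fraction of larvae scored with body axis malformation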
How it was run: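 Tropical 5D wild-type zebrafish embryos, dechorionated with pronase at 4 hpf, were placed singly in wells at 6 hpf and exposed statically to test chemical (0.64% DMSO final) at 28C until 120 hpf, then scored by brightfield for body axis defects.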

[13] = Tanguay_ZF_120hpf_EYE_legacy: (Legacy) Oregon State University Tanguay Lab 120 Hour Post-fertilization zebrafish Assay for Eye Malformation (AID 2283636);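 further: binary presence or absence of eye malformation scored by brightfield in 120 hpf larvae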
How it was run: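 Binary brightfield scoring of eye defects at 120 hpf after static exposure from 6 hpf of single pronase-dechorionated wild-type embryos (28C, 0.64% DMSO). Non-mortality endpoints omitted where embryos died; fit vs DMSO.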

[14] = Tanguay_ZF_120hpf_SNOU_legacy: (Legacy) Oregon State University Tanguay Lab 120 Hour Post-fertilization zebrafish Assay for Snout Malformation (AID 2283637)
How it was run: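 Binary snout-malformation call at 120 hpf in wild-type 5D embryos, chorion removed by pronase, under static exposure from 6 hpf at 28C (0.64% DMSO). Embryos dying by 24 or 120 hpf excluded.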

[15] = Tanguay_ZF_120hpf_JAW_legacy: (Legacy) Oregon State University Tanguay Lab 120 Hour Post-fertilization zebrafish Assay for Jaw Malformation (AID 2283638)
How it was run: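 Tropical 5D wild-type embryos, dechorionated with pronase at 4 hpf, were placed singly per well at 6 hpf and statically exposed at 28C until 120 hpf (0.64% DMSO final). Jaw malformation scored as present/absent by brightfield microscopy at 120 hpf, analyzed relative to DMSO.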

[16] = Tanguay_ZF_120hpf_OTIC_legacy: (Legacy) Oregon State University Tanguay Lab 120 Hour Post-fertilization zebrafish Assay for Otic Vesicle Malformation (AID 2283639)
How it was run: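 Brightfield scoring at 120 hpf, binary present/absent; DMSO negative control, 5uM trimethyltin chloride positive control. Static exposure at 28C, final DMSO 0.64% (vol/vol). Dead embryos not scored for malformation.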

[17] = Tanguay_ZF_120hpf_PE_legacy: (Legacy) Oregon State University Tanguay Lab 120 Hour Post-fertilization zebrafish Assay for Pericardial Edema (AID 2283640);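 on AC50: potency for increased incidence of pericardial edema versus DMSO baseline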
How it was run: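 Tropical 5D wild-type zebrafish embryos were exposed statically to 120 hpf at 28C, sealed and foil-covered, in 0.64% DMSO final. Pericardial edema was scored present/absent by brightfield microscopy; dead embryos were not scored.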

[18] = Tanguay_ZF_120hpf_BRAI_legacy: (Legacy) Oregon State University Tanguay Lab 120 Hour Post-fertilization zebrafish Assay for Brain Malformation (AID 2283641)
How it was run: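 Tropical 5D wild-type zebrafish embryos were exposed statically in sealed, foil-covered plates at 28C until 120 hpf, with 0.64% (vol/vol) final DMSO. Brain malformation was scored present/absent by brightfield microscopy, relative to DMSO baseline.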

[19] = Tanguay_ZF_120hpf_SOMI_legacy: (Legacy) Oregon State University Tanguay Lab 120 Hour Post-fertilization zebrafish Assay for Somite Malformation (AID 2283647)
How it was run: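 Tropical 5D wild-type zebrafish embryos, dechorionated with pronase at 4 hpf, were placed singly at 6 hpf and statically exposed until 120 hpf at 28C in 0.64% DMSO. Somite malformation was scored present/absent by brightfield microscopy versus DMSO.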

[20] = ATG_XTT_Cytotoxicity: Cytotoxicity Assessment in the Attagene TRANS-FACTORIAL HepG2 Assay (AID 2283584)
How it was run: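 HepG2 human liver cells, transiently transfected with multiple GAL4-UAS reporter units, were dosed and read at 24 h by XTT as cell number. Loss of signal was fitted relative to DMSO negative control baseline.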

Measured: AC50

Chain of Cellular tumor antigen p53 (Homo sapiens) (P04637 whole entry, looked up): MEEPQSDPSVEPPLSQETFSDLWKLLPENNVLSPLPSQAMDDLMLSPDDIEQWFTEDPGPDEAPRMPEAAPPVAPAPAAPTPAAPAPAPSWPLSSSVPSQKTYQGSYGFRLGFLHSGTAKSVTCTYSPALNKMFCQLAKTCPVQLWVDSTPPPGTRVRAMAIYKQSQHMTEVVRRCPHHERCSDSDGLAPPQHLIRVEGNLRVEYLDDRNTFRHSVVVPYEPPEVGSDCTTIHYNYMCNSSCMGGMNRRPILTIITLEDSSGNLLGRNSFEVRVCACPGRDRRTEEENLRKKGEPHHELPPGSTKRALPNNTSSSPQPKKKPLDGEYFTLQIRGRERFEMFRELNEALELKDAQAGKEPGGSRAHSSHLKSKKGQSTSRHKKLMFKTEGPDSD

O=C(Nc1ccccc1-c1ccc(Cl)cc1)c1cccnc1Cl
inactive: [1] | [2] | [3] | [4] | [5] | [6] | [7] | [8] | [9] | [10] | [11] | [12] | [13] | [14] | [15] | [16] | [17] | [18] | [19]

C=C(C)CN(CC)c1c([N+](=O)[O-])cc(C(F)(F)F)cc1[N+](=O)[O-]
active: [9] 0.000117 µM
inactive: [1] | [20] | [2] | [3] | [4] | [5] | [7] | [10] | [11] | [12] | [14] | [15] | [16] | [17] | [18] | [19]

CC(C)N1C(=O)c2ccccc2NS1(=O)=O
inactive: [1] | [2] | [3] | [4] | [5] | [6] | [7] | [8] | [9] | [10] | [12] | [13] | [14] | [15] | [16] | [17] | [18] | [19]

CS(=O)(=O)c1ccc(C(=O)C2C(=O)CCCC2=O)c([N+](=O)[O-])c1
inactive: [1] | [2] | [3] | [4] | [5] | [6] | [7] | [8] | [9] | [10] | [11] | [12] | [13] | [14] | [15] | [16] | [17] | [18] | [19]

CC(C)(C)C(=O)C(Oc1ccc(Cl)cc1)n1cncn1 (centres undefined)
inactive: [1] | [2] | [3] | [4] | [5] | [6] | [8] | [13] | [15] | [18] | [19]
active: [7] 86 µM | [11] 36.8 µM | [12] 41.3 µM | [14] 34.8 µM | [17] 37.5 µM

CC(C)NC(=O)N1CC(=O)N(c2cc(Cl)cc(Cl)c2)C1=O
inactive: [1] | [20] | [2] | [3] | [4] | [5] | [6] | [7] | [8] | [9] | [10] | [11] | [12] | [13] | [14] | [15] | [16] | [17] | [18] | [19]
